PubChem BioAssay AID431 (Sanford-Burnham Center for Chemical Genomics, 2006)
Screen size: about 63,000 compounds; about 1,100 (1.7%) were called active. This excerpt belongs to a sample that is enriched for actives. Results with a measured potency or affinity are listed apart. Unmarked numbers belong to inactive results.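 The calls were made as follows: active = compounds whose percent cytotoxicity in the single-dose primary screen, scaled between solvent and toxic-drug controls, exceeds 50; inactive = the rest.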

Assay: viability loss of HPDE-C7K cells – cell-based, fluorescence, HTS, primary screen (AID 431);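 also: 0% = DMSO solvent wells and 100% = doxorubicin-treated wells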
Details: HPDE-C7K KRASV12 cells, Alamar Blue viability, 48 h; at 10 µM; hits give high values

| Compound | cytotoxicity |
| --- | --- |
| Cc1cccc2cc3c(N)c(C(=O)N4CCOCC4)sc3nc12 | 68.7% (active) |
| COCCN1Cc2c(sc(C)c2C)N(C(=O)c2ccccc2)C1 | 5.6% |
| Cn1c(NCc2ccccc2)nc2c1c(=O)n(Cc1ccc(Br)cc1)c(=O)n2C | 21.3% |
| O=C(O)c1cc(C(=O)O)c(-c2ccccc2)c(C(=O)O)c1 | -12.8% |
| Fc1ccc2[nH]c3c(N4CCN(c5ccccc5)CC4)ncnc3c2c1 | -3.9% |
| CCOC(=O)Nc1ccc2c(c1)N(C(=O)CN1CCN(C)CC1)c1ccccc1S2 | 5.6% |
| CCc1ccc(C2CC(=O)N3CN(c4ccccc4)CSC3=C2C#N)cc1 (configuration not stated) | 2.4% |
| CO[C@H]1C[C@@H]2CC[C@@H](C)[C@@](O)(O2)C(=O)C(=O)N2CCCC[C@H]2C(=O)O[C@H]([C@H](C)C[C@@H]2CC[C@@H](O)[C@H](OC)C2)CC(=O)[C@H](C)C=C(C)[C@@H](O)[C@@H](OC)C(=O)[C@H](C)C[C@H](C)C=CC=CC=C1C | 91% (active) |
| CSc1nnc(-c2sc3cc(Cl)ccc3c2Cl)n1C | -20.3% |
| CCOC(=O)N1CCC(NC(=O)c2csc3c2CCCC3)CC1 | -1.5% |
| CCCn1c(SCC(=O)Nc2sc(C)c(C)c2C(=O)OCC)nc2c1c(=O)n(C)c(=O)n2C | 0.3% |
| O=C1C(Cl)=C(NCC2CCCO2)C(=O)N1CCc1ccccc1 (configuration not stated) | -4.3% |
| COc1ccc(NCc2ccc(OC)c(OC)c2)cc1 | -7.9% |
| COCCNC(=O)C(c1ccc(C)o1)N(C(=O)c1snc(C(N)=O)c1N)c1cccc(C)c1 (configuration not stated) | -12.1% |
| CN1CCN(Cc2cc(COCc3ccccc3)c3cccnc3c2O)CC1 | 4.8% |
| Cn1nccc1C(=O)OCC(=O)Nc1nc(-c2ccccc2)cs1 | -24.7% |
| Nc1c(C(=O)OCC2CCCO2)c2nc3ccccc3nc2n1C1CCCCC1 (configuration not stated) | -9.6% |
| Cc1ccc(C(=O)CSC2=C(C#N)C(c3ccco3)CC(=O)N2)c(C)c1 (configuration not stated) | 5% |
| CCOC(=O)c1ccc(N2C(=O)CC(Sc3nnc(C)s3)C2=O)cc1 (configuration not stated) | -5.1% |
| Cc1ccc2[nH]c(=O)c(CN(CCc3ccccc3)C(c3nnnn3Cc3ccco3)C(C)C)cc2c1 (configuration not stated) | 60.2% (active) |
| O=C(CSC1=NCCS1)Nc1ccnc2ccccc12 | -15.4% |
| CC1CCc2c(sc3ncnc(SCC(=O)N4CCN(C(=O)c5ccco5)CC4)c23)C1 (configuration not stated) | 2.5% |
| CSc1nc(N)nc(SCC(=O)c2ccc(C)cc2)c1C#N | -1% |

| Compound | cytotoxicity |
| --- | --- |
| O=C(NC1CCCCC1)C1CCCN1C(=O)NCc1ccccc1 (configuration not stated) | 11.8% |
| C/C(Cl)=C\CNC(C)c1ccccc1 (configuration not stated) | -6.7% |
| Cc1cc(Nc2ccc3ccccc3c2)n2ncnc2n1 | -8.1% |
| CC(=O)C1=C(C)NC(SCC(=O)c2ccc(Cl)cc2)=C(C#N)C1c1ccco1 (configuration not stated) | 50.5% (active) |
| COc1cc(C2C(C(=O)c3cccs3)=C(O)C(=O)N2c2cc(C)on2)ccc1O (configuration not stated) | 14.5% |
| COC(=O)c1[nH]c2c(c1C)C(=O)CC(c1ccccc1)C2 (configuration not stated) | 48.3% |
| COCCOC(=O)c1[nH]c2c(c1C)C(=O)CC(c1ccc(N(C)C)cc1)C2 (configuration not stated) | -10.1% |
| Cc1ccc2[nH]c3c(c2c1)CN(C(=O)CN1CCN(c2ccccc2)CC1)CC3 | 24.5% |
| O=C(O)COc1ccc(C(=O)Cc2ccc3c(c2)OCCCO3)c(O)c1 | -4.8% |
| CCn1c(=O)c(C(=O)NCCNCCO)c(O)c2ccccc21 | 13.9% |
| COc1ccc(C(=O)NCCn2ccc3ccccc32)c(OC)c1 | -8.9% |
| CCOc1ccc2[nH]c(=O)c(CN(Cc3ccco3)C(=O)c3cccc(F)c3)cc2c1 | 82% (active) |
| c1ccc(-c2cc(-c3nn4c(-c5ccco5)nnc4s3)c3ccccc3n2)cc1 | 51.3% (active) |
| O=C(NCCCN1CCOCC1)c1ccc(CS(=O)(=O)c2cccc(C(F)(F)F)c2)o1 | -4.8% |
| Cc1ccc(C(=O)Nc2cccc(C(=O)NCc3ccco3)c2)cc1 | 66.2% (active) |
| CCc1cc(-c2[nH]ncc2-c2ccc3c(c2)OCO3)c(O)cc1O | 64.9% (active) |
| C=CCn1cnc2c(c1=O)c1nc3ccccc3nc1n2-c1ccc(C)cc1 | 13.4% |
| Cc1ccc(N2C(=O)CSC23C(=O)Nc2ccccc23)cc1 (configuration not stated) | -5.4% |
| CCOc1ccc(-c2cc(C(=O)N3CCN(C)CC3)c3ccccc3n2)cc1 | -12.4% |
| Cc1nnc(NC(=O)CSc2nnc(CNC(=O)c3ccccc3)n2-c2ccccc2)s1 | -0.6% |
| CC1(N2CCCCC2)CC2(O)C(=[N+]1[O-])CCC/C2=N\O (configuration not stated) | 15.9% |
| Cc1ccc(C2CC(=O)NC(SCc3ccccc3)=C2C#N)o1 (configuration not stated) | 9% |
| CC(C)(C)OC(=O)NCCc1nnc(SCC(=O)c2ccc(Cl)cc2)o1 | 3.8% |

| Compound | cytotoxicity |
| --- | --- |
| CN1C(=O)c2ccccc2N(C)C1c1ccc2c(c1)OCO2 (configuration not stated) | 6.7% |
| CCOC(=O)N1CCN(C(=O)C2COc3ccccc3O2)CC1 (configuration not stated) | 11.8% |
| Cc1ccc(C(=O)N(CC(=O)NC2CCCC2)Cc2cccs2)s1 | 5.4% |
| Nc1ncn(C(=O)c2ccco2)n1 | 4.4% |
| Cc1cccc(C)c1OCC(=O)Nc1cccc(NC(=O)c2ccco2)c1 | 2.8% |
| CCCC(=O)n1nc(-c2ccco2)nc1SCc1ccccc1 | 2.3% |
| COc1cc(C2N(c3ccccc3)CCN2c2ccccc2)ccc1OC(C)=O | -13.9% |
| CCOCCSC1=C(C#N)C(c2cccs2)C(C(C)=O)=C(C)N1 (configuration not stated) | 4.7% |
| CCc1nnc(NC(=O)c2cnccn2)s1 | -15.3% |
| CCCn1c(SCC(=O)NC(=O)NCc2ccco2)n[nH]c1=O | -2.3% |
| Cn1c(=O)oc2cc(S(=O)(=O)NCCc3ccccc3)ccc21 | -10.4% |
| COc1ccccc1NC(=O)N(Cc1ccco1)Cc1cc2c(C)ccc(C)c2[nH]c1=O | 33.2% |
| O=C(Nc1ccc(Cl)cc1)c1cc2nc(-c3ccco3)cc(C(F)(F)F)n2n1 | 69.4% (active) |
| CCOc1ccccc1N1CCN(c2nc3ccccc3nc2C(C#N)C(=O)OC(C)C)CC1 (configuration not stated) | -18.6% |
| COC(=O)c1ccc(CSc2nc3scc(-c4cccs4)c3c(=O)[nH]2)o1 | 50.4% (active) |
| CCOC(=O)Nc1ccc2c(c1)N(C(=O)CCN1CCOCC1)c1ccccc1S2 | 0.3% |
| Cc1[nH]c2ccc(-c3nnc(SCC(=O)c4ccc(F)cc4)o3)cc2c1C | -0.1% |
| CCOC(=O)c1ccc(NC(=O)CN2CCN(c3ccccc3)CC2)cc1 | -0.6% |
| Cc1cc(C)c2nc(-c3ccccn3)cc(C(=O)Nc3cc(C)on3)c2c1 | 8.1% |
| O=C(Cn1cnc2c(nnn2Cc2ccc(Cl)cc2)c1=O)NCC1CCCO1 (configuration not stated) | -3.4% |
| COC(=O)c1ccc(C)c(NS(=O)(=O)c2ccc3c(c2)OCCO3)c1 | 59.3% (active) |
| CC1CCCCC1NC(=O)Cn1[nH]c(=O)c2ccccc2c1=O (configuration not stated) | 0.5% |
| CCN(C(=O)CSc1nnc(Cn2nnc3ccccc32)o1)c1nc(-c2ccccc2)cs1 | -0.5% |

| Compound | cytotoxicity |
| --- | --- |
| CN(CCCn1c(=S)[nH]c2ncccc2c1=O)Cc1ccccc1 | -13.7% |
| Cc1cc(C)cc(-n2nnc(C(=O)NCc3ccc(Cl)cc3)c2N)c1 | 5.6% |
| COc1ccc(C(=O)Nc2nc3ccccc3[nH]2)cc1OC | -8% |
| Clc1ccc(SCCn2ccnc2)cc1 | -7.6% |
| CCCCS(=O)(=O)/C=C\C1C2C=CC(C2)C1S(=O)(=O)CCCC (configuration not stated) | -2.6% |
| COc1ccc(NC(=O)C2CCCN(S(=O)(=O)c3cnc[nH]3)C2)cc1 (configuration not stated) | -5.3% |
| COc1ccc2c(c1)c(=O)c(Br)c(C)n2Cc1ccccc1 | 0.5% |
| CCN1CCCC1CN(Cc1cc2cc(C)cc(C)c2[nH]c1=O)C(=O)Nc1ccccc1OC (configuration not stated) | 20.9% |
| COc1ccc2nc3sc(C(=O)NCc4cccs4)c(N)c3cc2c1 | 5.5% |
| CCOC(=O)C1=C(N)n2c(s/c(=C/c3ccco3)c2=O)=C(C(=O)OC)C1c1ccco1 (configuration not stated) | 73.7% (active) |
| Cc1ccc(C(=O)N2CCCC2)cc1S(=O)(=O)Nc1ccccc1 | -7% |
| O=C(CCC(=O)N(c1ccccc1)C(C(=O)NC1CCCC1)c1ccncc1)Nc1cccnc1 (configuration not stated) | -0.5% |
| Cn1c(=O)c2[nH]cnc2n(-c2ccccc2)c1=O | -4.3% |
| COc1ccc(N2CCN(C(=O)c3ccc4c(c3)OCO4)CC2)cc1 | 17% |
| Cc1ccc(S(=O)(=O)Cc2ccc(C(=O)N3CCN(c4cc(C)ccc4C)CC3)o2)cc1 | 20.6% |
| Cc1ccc(-c2cc(C(=O)N3CCN(c4ncccn4)CC3)c3ccccc3n2)cc1 | 58.8% (active) |
| CCOC(=O)c1c(C)n(C)c2ccc(O)c(CN3CCN(C)CC3)c12 | 4.9% |
| COc1ccc(C2=Nn3c(nnc3-c3ccccn3)SC2)cc1OC | -4.6% |
| Cc1sc2ncnc(SCc3ccco3)c2c1C | -15.5% |
| CSc1nnc([C@H](C)NC(=O)OC(C)(C)C)o1 | -22.1% |
| COc1ccc(-c2oc3ncn4nc(Cc5ccccc5)nc4c3c2-c2ccc(OC)cc2)cc1 | 57% (active) |
| CCSc1nc2c(c(=O)n(C)c(=O)n2C)n1Cc1ccc(Cl)cc1 | 1.1% |
| CCn1c(SCC(=O)c2ccccc2)nnc1-c1cc2cc(Br)ccc2o1 | 8% |
